Assay results as given in PubChem BioAssay AID686978 (National Center for Advancing Translational Sciences (NCATS), 2013).
Several values for one entry are separate records, joined by “and”; a condition that tells them apart may be missing. Equal values may be shown once. Out of some 420,000 compounds screened, about 64,000 (15%) were called active. About 27% were inconclusive and are not listed. Calls follow the shape of the dose curve; as a rule, active = well fitted inhibition curve with a large enough effect; inconclusive = small, poorly fitted or top-dose-only effect; inactive = flat fitted curve, though single readings scatter. The list is a sample of the results.

Experiment: qHTS for Inhibitors of human tyrosyl-DNA phosphodiesterase 1 (TDP1): qHTS in cells in absence of CPT; also: nearly all actives have a fitted effect of over 55% in size
Details: DT40 Tdp1-/- hTDP1 cells, no CPT, ATP luminescence, 48 h; activity change, negative = growth inhibition: at 46.2 µM (top of the series)
Method in brief: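 Chicken DT40 Tdp1-/- cells stably complemented with human TDP1 were seeded at 400 cells/well with DMSO in place of 20 nM camptothecin. After compound pinning, cells grew at least 48 hr at 37 °C; viability read by CellTiter-Glo luminescence.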
% is scaled to controls: 0 for no effect and ±100 for the full control effect; potency is read from the fitted curve at half-maximal effect.

| Structure (SMILES) | activity change, negative = growth inhibition | Potency |
| --- | --- | --- |
| CCN(CC)C(=O)CSc1nnc(CNc2ccc(F)cc2)n1Cc1ccco1 | 0.469% (inactive) |  |
| CC1=CC(=NNS(=O)(=O)c2ccc([N+](=O)[O-])cc2)CC(C)(C)C1 | -5.62% (inactive) |  |
| Cc1ccc(C)c(N2CCN(Cc3nnc(-c4ccccc4)o3)CC2)c1 | -24.4% (inactive) |  |
| COC(=O)c1cccc(C(=O)N2CCC(CCC(=O)NCc3ccc(F)cc3)CC2)c1 | -6.05% (inactive) |  |
| Cc1cccc(Cc2c(C)nc3nc(SCc4ccccc4Cl)nn3c2C)c1 |  | 20.6 µM (active) |
| CC(=O)Nc1nc(C)c(Cc2ccccc2)c(=O)[nH]1 | 3.66% (inactive) |  |
| COCCn1c(C)cc(C(=O)CN2c3cccc4cccc(c34)S2(=O)=O)c1C | -1.18% (inactive) |  |
| COc1ccc(NC(=O)N(C)C[C@H]2Oc3ncc(C#C[C@@H](C)O)cc3C(=O)N([C@H](C)CO)C[C@H]2C)cc1 | 5.91% (inactive) |  |
| NC(=O)c1ccsc1NC(=O)COC(=O)Cc1n[nH]c(=O)c2ccccc12 | -18% (inactive) |  |
| CC[N+]1(CC)CC2=Cc3ccccc3CC2C1 (stereo not given) | -19.9% (inactive) |  |
| CCOc1ccc(CC(=O)NCCc2csc3nc(-c4ccccc4F)nn23)cc1 | -21.6% (inactive) |  |
| CCCc1nc2c(C)cc(-c3nc4ccccc4n3C)cc2n1Cc1ccc(-c2ccccc2C(=O)O)cc1 | -19.6% (inactive) |  |
| COCCNC(=O)CSc1c(C)cnc2c1c(=O)n(C)c(=O)n2C | 1.96% (inactive) |  |
| CC1CCc2c(sc3c2C2=NS(=O)(=O)CCN2C=N3)C1 (stereo not given) | -10.8% (inactive) |  |
| C[C@@H]1CCCCO[C@H](CN(C)Cc2ccccc2)[C@@H](C)CN([C@H](C)CO)C(=O)c2cc(NS(=O)(=O)c3ccc(Cl)cc3)ccc2O1 |  | 16.4 µM (active) |
| CC(=O)c1nn(-c2cccc(C(F)(F)F)c2)c(=O)[nH]c1=O | -14.1% (inactive) |  |
| CCn1c2ccccc2c2nnc(N3CCN(c4cc(C)ccc4C)CC3)nc21 | 2.65% (inactive) |  |
| CC(C)n1ncc2c(C(=O)N3CCN(Cc4cccs4)CC3)cc(C3CC3)nc21 |  | 25.9 µM (active) |
| O=C(COC(=O)c1cccc(Cl)c1)NC1CCCCCCC1 | 0.239% (inactive) |  |
| COc1ccc(Cl)cc1C(=O)OCC(=O)NCc1cccs1 | 22.9% (inactive) |  |
| CC1(C)OC2CC3C4CCC5=CC(=O)CCC5(C)C4(F)C(O)CC3(C)[C@]2(C(=O)CCl)O1 (stereo not given in full) | -19.2% (inactive) |  |
| CCOc1ccc(-c2nc(N)ncc2-c2ccccc2OC)c(O)c1 | -77.4% (inactive) |  |

| Structure (SMILES) | activity change, negative = growth inhibition | Potency |
| --- | --- | --- |
| N#Cc1cnn2cc(CCN3CCOCC3)c(-c3ccc(F)cc3)nc12 | -6.51% (inactive) |  |
| COc1ccc(COCCN2CCN(S(=O)(=O)c3ccccc3)CCC2=O)cc1 | 5.39% (inactive) |  |
| Cc1cc(C)cc(NC(=O)C(c2ccccc2)N2CCN(CC(=O)N3CCCC3)CC2)c1 (stereo not given) | -3.14% (inactive) |  |
| CCOc1ccc(CN2CCCN(C)CC2)cc1 | -0.758% (inactive) |  |
| COc1ccc(OCC(O)CN(C)C(=O)C(C)Oc2ccccc2)cc1 (stereo not given) | -27.4% (inactive) |  |
| Cc1cc(C)n2nc(C(=O)N3CCN(Cc4ccc5c(c4)OCO5)CC3)nc2n1 | -14.8% (inactive) |  |
| Cc1nnc(Nc2ccccc2F)s1 | -0.0224% (inactive) |  |
| COc1ccc(C2=NOC(C(=O)NCc3ccco3)C2)cc1OC (stereo not given) |  | 2.59 µM (active) |
| COc1ccc(NS(=O)(=O)c2ccc(NC(C)=O)cc2)cc1OC |  | 6.51 µM (active) |
| COc1cc(C(=O)NNC(=O)CN2C(=O)NC3(CCCC3)C2=O)cc(OC)c1OC | 4.78% (inactive) |  |
| COc1ccc(NC(=O)NCc2ccc3c(c2)OCO3)c(OC)c1 | 2.84% (inactive) |  |
| CCOC(=O)c1ccc(NC(=O)c2csc3c2CCCCC3)cc1 |  | 14.6 µM (active) |
| CC(Oc1ccccc1F)C(=O)NN (stereo not given) | -2.53% (inactive) |  |
| Cc1ccnc(NC(=O)c2ccco2)n1 | 5.09% (inactive) |  |
| CSc1ccc(/C=N/NC(=O)c2cccc(Cl)c2)cc1 | 6.76% (inactive) |  |
| CCOc1ccc(C2c3[nH]c4ccccc4c3CCN2Cc2cn(CC)nc2C)cc1 (stereo not given) | 11.9% (inactive) |  |
| COCc1cc(C)nc2sc3c(=O)n(-c4cccc5ccccc45)nnc3c12 | -15.1% (inactive) |  |
| Cn1c(C(=O)O)ccc1S(=O)(=O)N(Cc1ccccc1)Cc1ccccc1 | 1.26% (inactive) |  |
| CCn1c(Cc2ccccc2)nnc1SCC(=O)Nc1ccccc1 | -13% (inactive) |  |
| CCC1(CC)NC(=O)N(CC(=O)OCC(=O)NC(=O)c2ccccc2)C1=O | 2.28% (inactive) |  |
| O=C(NCc1cccs1)c1ccc(CS(=O)Cc2ccccc2Cl)o1 (stereo not given) | -3.62% (inactive) |  |
| CCS(=O)(=O)Nc1cc(C(=O)N2C[C@@H](C)O[C@@H](C)C2)c2c(c1)nc(-c1ccccc1)n2C | -3.48% (inactive) |  |

| Structure (SMILES) | activity change, negative = growth inhibition | Potency |
| --- | --- | --- |
| CCCc1nc2ccccc2n1C(C)C(=O)NC(C)(C)C (stereo not given) | -7.62% (inactive) |  |
| CCOc1ccc(-c2nnc(-c3ccco3)o2)cc1 | 2.07% (inactive) |  |
| CC1Cc2cc(S(=O)(=O)CCC(=O)NCc3ccc(Cl)cc3)ccc2N1C(=O)C1CC1 (stereo not given) |  | 4.61 µM (active) |
| Cc1ccccc1OCC(O)CN1CCN(c2ccccn2)CC1 (stereo not given) | -1.08% (inactive) |  |
| COCCNC(=O)C1CCN(C(=O)C2CC(=O)N(c3ccc(C)cc3)C2)CC1 (stereo not given) | -29.2% (inactive) |  |
| CCOc1ccc(C(CC(=O)O)NC(=O)C23CC4CC(CC(C4)C2)C3)cc1OC (stereo not given) | -12.7% (inactive) |  |
| NS(=O)(=O)c1ccc2nc(NC(=O)C3=COCCO3)sc2c1 | 6.91% (inactive) |  |
| O=c1[nH][nH]c(=O)c2cc(N3CCCC3)ccc12 | -0.739% (inactive) |  |
| COc1cc(C2OC(c3cc(OC)c(OC)c(OC)c3)C(C)C2C)cc(OC)c1OC (stereo not given) |  | 18.4 µM (active) |
| O=C(Cn1nnc(-c2ccc(CN3CCOCC3)cc2)n1)NC1CCCCC1 | -2.3% (inactive) |  |
| O=C(COC(=O)c1n[nH]c2ccccc12)Nc1ccccc1Br | -17.5% (inactive) |  |
| CCCCN(C(=O)c1ccc(OC(F)(F)F)cc1)c1c(N)n(CCC)c(=O)[nH]c1=O | 10.6% (inactive) |  |
| Cc1cnc(C)c(-c2cc(F)c3c(c2)CC(CNC(=O)c2cccc(Cn4cccn4)c2)O3)n1 (stereo not given) | -26.2% (inactive) |  |
| O=C(N/N=C/c1cccc(OC(=O)c2ccc([N+](=O)[O-])cc2)c1)c1cccnc1 | 1.64% (inactive) |  |
| O=C(Nc1ccccc1C(=O)NCCCn1ccnc1)c1ccc(Cl)cc1Cl | -27.3% (inactive) |  |
| O=C1c2cccc3c([N+](=O)[O-])ccc(c23)C(=O)N1CC1CCCO1 (stereo not given) |  | 5.8 µM (active) |
| CCN1CCN(c2cc(C)c3cc(NC(=O)c4cc(Cl)ccc4OC)ccc3n2)CC1 |  | 4.11 µM (active) |
| O=S(=O)(Nc1ccc(-n2cnnn2)cc1)c1ccc(Cl)cc1 | 0.723% (inactive) |  |
| OCCN1CCN(CCO)C1=S | -13.3% (inactive) |  |
| COc1cc(-c2c(-c3ccc4c(c3)OCO4)noc2C)ccc1F |  | 17.8 µM (active) and 16.4 µM (active) |
| CCOC(=O)COc1cc(OCC(=O)OCC)c2c(=O)cc(-c3ccccc3)oc2c1 | -24.5% (inactive) |  |
